Where “and” joins values, the source holds several entries; their conditions need not be identical. Equal values may be shown once. Compounds without any hit were thinned out: in the full panel of roughly 83,000, 20% have a hit.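 Each cell line was grown in a 96-well plate and treated with one concentration of compound for 48 hours. Values below 10 were considered active.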
Experiments:
Assay in all cases: NCI-60 one-dose screen, 48 h (100 = growth as untreated, 0 = no growth, -100 = all killed)
Conditions in all cases: 10 µM unless noted
SK-MEL-2 melanoma = tested on: SK-MEL-2 melanoma
EKVX NSCLC = tested on: EKVX NSCLC
SN12C renal = tested on: SN12C renal
UO-31 renal = tested on: UO-31 renal
TK-10 renal = tested on: TK-10 renal
CAKI-1 renal = tested on: CAKI-1 renal
A498 renal = tested on: A498 renal
CCRF-CEM leukemia = tested on: CCRF-CEM leukemia
MOLT-4 leukemia = tested on: MOLT-4 leukemia
ACHN renal = tested on: ACHN renal

Measured: growth

Cc1ccc(C(=O)c2ccc(C)cc2)cc1
inactive: SK-MEL-2 melanoma 98.5% and 98.1% | EKVX NSCLC 92.6% and 101% | SN12C renal 92.6% and 103% | UO-31 renal 76.9% and 98.3% | TK-10 renal 101% and 96.5% | CAKI-1 renal 93.4% | A498 renal 96.4% and 111% | CCRF-CEM leukemia 91.6% and 93.3% | MOLT-4 leukemia 82.5% and 97.8%

Oc1cccnc1CN1CCOCC1
inactive: SK-MEL-2 melanoma 97.5% and 132% | EKVX NSCLC 105% and 91.9% | SN12C renal 104% and 95.6% | UO-31 renal 78.4% and 88.4% | TK-10 renal 110% and 109% | CAKI-1 renal 105% and 89.2% | A498 renal 112% | CCRF-CEM leukemia 103% and 88.7% | MOLT-4 leukemia 99.1% and 107%

Cc1c(O)nc(N)[nH]c1=O
inactive: SK-MEL-2 melanoma 123% | EKVX NSCLC 106% | SN12C renal 109% | UO-31 renal 82.9% | TK-10 renal 126% | ACHN renal 108% | CAKI-1 renal 110% | A498 renal 109% | MOLT-4 leukemia 102%

CS(=O)(=O)OCC1NC(=O)C(COS(C)(=O)=O)NC1=O (stereo not given)
inactive: SK-MEL-2 melanoma 75.4% and 89.1% | EKVX NSCLC 98.9% and 89.2% | SN12C renal 108% and 111% | UO-31 renal 91.7% and 94.1% | TK-10 renal 130% and 138% | ACHN renal 93.7% and 85.9% | CAKI-1 renal 97% and 91.3% | A498 renal 104% and 154% | MOLT-4 leukemia 91.6% and 69%

Oc1ccc(O)c(-c2ccccc2)c1
inactive: SK-MEL-2 melanoma 72.5% | EKVX NSCLC 77.7% | SN12C renal 68% | UO-31 renal 43.4% | CAKI-1 renal 74.6% | A498 renal 132% | CCRF-CEM leukemia 10.1% | MOLT-4 leukemia 20.7%

CC(C)=NOC(C)C(=O)O (stereo not given)
inactive: SK-MEL-2 melanoma 107% | EKVX NSCLC 95.9% | SN12C renal 94.1% | UO-31 renal 97.5% | ACHN renal 102% | CAKI-1 renal 104% | A498 renal 89.2% | CCRF-CEM leukemia 103% | MOLT-4 leukemia 105%

COc1cc2c(cc1O)C(=O)CCCC2
inactive: SK-MEL-2 melanoma 98% | EKVX NSCLC 81.6% | SN12C renal 111% | UO-31 renal 90.4% | CAKI-1 renal 73.3% | A498 renal 116% | CCRF-CEM leukemia 97.7% | MOLT-4 leukemia 83.9%

NCCSSC/C=C\CSSCCN
inactive: SK-MEL-2 melanoma 113% | EKVX NSCLC 123% | SN12C renal 98.6% | UO-31 renal 80% | ACHN renal 110% | CAKI-1 renal 101% | A498 renal 88.9% | CCRF-CEM leukemia 95.8% | MOLT-4 leukemia 98%

From PubChem BioAssay (NCI)
